The values below come from PubChem BioAssay AID493162 (ICCB-Longwood Screening Facility, Harvard Medical School, 2011).

Screen size: about 46,000 compounds; about 430 (0.93%) were called active. Rule as the data show it: active = normalized absorbance mostly below about 85% (no sharp cut-off); inactive = mostly above about 86%. What follows is part of a selection rich in actives, with near analogues and random picks from the rest.

The experiment has as its system Vaccinia virus DNA polymerase (E9) processive complex. Kind of experiment: vaccinia E9 polymerase processive synthesis inhibitors, primary screen, biochemical, absorbance (AID 493162). Particulars: in vitro processive DNA synthesis, absorbance read-out; active compounds read low; concentration not given here.
For `COCc1cc(Cl)nc(-c2ccccc2)n1`, the normalized absorbance is 103% (inactive). For the compound `O=C(NCCN1CCCc2ccccc21)c1cc(-c2cccs2)nc2ccccc12`, the normalized absorbance was 96.3% (inactive). As for `CCOc1cccc(NC(=O)c2cc(=O)c3ccccc3o2)c1`, the normalized absorbance is 100% (inactive). `CC(C)(C)c1cn2c3ccccc3nc2n1CCCO`: the normalized absorbance is 96.5% (inactive).

On to `COc1ccc(C(=O)N2CCN(c3ccc(N4CCOCC4)nn3)CC2)cc1`, for which the normalized absorbance is 101% (inactive). `COc1ccc(NC(=O)C(C)n2cccc2)cc1` (configuration not stated): the normalized absorbance was 102% (inactive).

With `CC12CCC3C(CCC4CCCCC43C)C1C/C(=C\c1ccc[nH]1)C2=O` (configuration not stated), the normalized absorbance is 101% (inactive). `O=C(CCNS(=O)(=O)c1ccc2[nH]c(=O)ccc2c1)NC1CCCC1`: the normalized absorbance is 103% (inactive). With `Cc1ccc(/C=C/C(=O)NCC2CCCO2)o1` (configuration not stated), the normalized absorbance is 89.2% (inactive). On to `COC(=O)c1c(NC(=O)c2ccc(OC)cc2)sc2c1CCN(C(C)C)C2`, for which the normalized absorbance was 56.5% (active). The value for `O=C1Cc2cc(S(=O)(=O)NCc3cccs3)ccc2N1` was 105% (inactive); that for `O=S(=O)(Cc1ccc(Cl)cc1)N1CCc2ccccc2C1` was 107% (inactive); that for `C=CCn1c(SCC(=O)Nc2nnc(CC)s2)nnc1-c1cccs1` was 99.4% (inactive). As for `O=C1CN(C(=O)CCC(=O)c2ccc(F)cc2)c2ccccc2N1`, the normalized absorbance is 101% (inactive).

As to `CCN1CCCC1CNC(=O)c1cc2c(=O)n(C)c3ccccc3c2n1C` (configuration not stated), the normalized absorbance is 51.4% (active). On to `CC[n+]1c(C)n(-c2ccccc2)c2ccc(N)cc21`, for which the normalized absorbance was 99.4% (inactive).

Consider `CCCn1c[n+](CC(=O)C(C)(C)C)c2ccccc21`, for which the normalized absorbance was 101% (inactive). In the case of `CCOc1ccc2nc(NC(=O)C3CC3)sc2c1` it was 100% (inactive). For `CCc1ccccc1N1CC(c2nc3ccccc3[nH]2)CC1=O` (configuration not stated), the normalized absorbance was 90.4% (inactive). In the case of `C=CCSc1nc(N)cc(=O)[nH]1` it was 101% (inactive); in that of `CCOC(=O)c1cnc2c(C)c(C)ccc2c1NCCCN(C)C`, 39.1% (active); in that of `O=C(OCC(=O)N1CCCCCC1)c1ccc(Cl)nc1`, 106% (inactive). For the compound `CCc1nc2ccccc2n1CC(=O)N(c1ccccc1)C(C)C`, the normalized absorbance was 99.6% (inactive).

As for `CCn1c(=NC(=O)C2CC2)sc2cc(Cl)ccc21`, the normalized absorbance was 71.3% (inactive). On to `CC(C)Nc1nc(-c2ccccc2O)nc2ccccc12`, for which the normalized absorbance was 102% (inactive). With `CC(C)Oc1cccc(NC(=O)Cc2ncc(C(F)(F)F)cc2Cl)c1`, the normalized absorbance was 103% (inactive). In the case of `c1ccc(-c2cc(NCC3CC3)n3cnnc3n2)cc1`, the normalized absorbance was 98.2% (inactive).

Regarding `CC(c1ccco1)N(C(=O)c1cccnc1Cl)c1ccccn1` (configuration not stated), the normalized absorbance is 97.4% (inactive). The value for `Cc1nnc(SCC(=O)O)[nH]c1=O` was 96.1% (inactive); that for `O=C(O)CCCC(=O)Nc1ccccn1` was 98.3% (inactive). As to `CC(O)CNC(=O)c1sc2ccccc2c1Cl` (configuration not stated), the normalized absorbance is 95.9% (inactive). `Cc1cc(C(=O)OCC(=O)N2CCc3ccccc3C2)c(C)o1`: the normalized absorbance was 103% (inactive). As for `Cc1ccc(S(=O)(=O)N2CCCC(C(=O)N(C)c3ccccc3)C2)cc1` (configuration not stated), the normalized absorbance is 101% (inactive).

In the case of `Cc1nc(SCC(=O)c2ccc(Cl)cc2)c(C#N)c(C)c1C`, the normalized absorbance was 99.7% (inactive). In the case of `O=C(Nc1ccc2nc(SCC(=O)N3CCc4ccccc43)sc2c1)c1ccccc1Cl`, the normalized absorbance is 100% (inactive). The value for `CCOC(=O)CSc1nc(N)c2c3c(sc2n1)CCC3` was 95.7% (inactive); that for `CNC(=O)Nc1ccc(C(=O)NC)cc1` was 101% (inactive). For `CSc1ncc(Cl)c(C(=O)N2CCN(c3cccc(Cl)c3)CC2)n1`, the normalized absorbance is 95.5% (inactive). For the compound `CC(=O)n1c(C=Nc2ccccc2)c(O)c2ccccc21`, the normalized absorbance is 99.4% (inactive). As for `O=C(N/C(=C/c1ccccc1)P(=O)(O)c1ccccc1)c1ccccc1`, the normalized absorbance was 98.3% (inactive). On to `O=C(O)CC(c1ccccc1)c1cc(Cl)ccc1O` (configuration not stated), for which the normalized absorbance is 73.5% (active). Consider `O=C(NCc1ccccc1Cl)C1(c2ccccc2)CCCC1`, for which the normalized absorbance is 97.8% (inactive). Regarding `Cc1cc2cc(CNS(=O)(=O)N(C)C)ccc2n1C`, the normalized absorbance is 101% (inactive). The value for `CN1CCc2ccccc2C1Cc1ccccc1NS(=O)(=O)c1cccc(C(F)(F)F)c1` (configuration not stated) was 97.1% (inactive); that for `CCOc1cc(/C=C2\SC(=S)N(C(C)C(=O)O)C2=O)ccc1O` (configuration not stated) was 99% (inactive). In the case of `O=C(O)c1ccc(NC(=O)C23CC4CC(CC(C4)C2)C3)cc1` it was 95.6% (inactive). Take `O=C(O)CSc1ccc(Br)c2cccc(Cl)c12`: the normalized absorbance was 81.7% (inactive). For `CCOC(=O)Cc1nc(N)ncc1C(=O)OCC`, the normalized absorbance is 101% (inactive). `CC(C)NC(=O)CN1C(=O)c2cccnc2Oc2ccccc21`: the normalized absorbance is 102% (inactive). Consider `Cc1ccc(S(=O)(=O)NCc2ccc(C(=O)NC3CCC(C)CC3)cc2)cc1` (configuration not stated), for which the normalized absorbance is 99% (inactive). Turning to `COc1ccc(-c2cc(-c3ccccc3)nc(SCC(N)=NC#N)c2C#N)cc1`, the normalized absorbance was 100% (inactive). In the case of `CC(=O)Nc1ccc(N2C(=O)C=CC2=O)cc1` it was 124% (inactive); in that of `C=CCN(C(=O)c1cccc2c1SCCC2=O)c1ccccc1`, 113% (inactive); in that of `Cn1c(C(=O)NC2CCCC2)cc2oc3ccccc3c21`, 104% (inactive). On to `O=C(NCc1cccnc1)c1cc(-c2ccccn2)nc2ccccc12`, for which the normalized absorbance is 102% (inactive).

As to `Cc1nc2cc(Cl)ccc2c(=O)n1-c1nc2ccccc2[nH]1`, the normalized absorbance is 103% (inactive). As to `Brc1ccccc1C1OCC2(CO1)COC(c1ccccc1Br)OC2` (configuration not stated), the normalized absorbance was 100% (inactive). On to `COC(=O)c1ccc(Cn2nc(C)c(Cl)c2C)cc1`, for which the normalized absorbance was 92.4% (inactive). The value for `Cc1nc2sc(C(c3ccc(F)cc3)N3CCC(O)CC3)c(O)n2n1` (configuration not stated) was 101% (inactive); that for `O=C(O)CCc1nc2cc(Cl)ccc2n(Cc2ccccc2)c1=O` was 98.8% (inactive); that for `Cc1ccc2nc(Cl)c3cc(C(=O)NCCN4CCN(C)CC4)sc3c2c1` was 22.8% (active). For the compound `O=S(=O)(c1cccc2cccnc12)N1CCN(c2cccc(Cl)c2)CC1`, the normalized absorbance was 101% (inactive).

Consider `C/C(C#N)=C(/N)c1ccccc1`, for which the normalized absorbance is 104% (inactive).

As for `O=C(O)CC(c1ccccc1)n1cnnn1` (configuration not stated), the normalized absorbance was 107% (inactive). Turning to `CN(C)S(=O)(=O)n1cc(/C=C(\NC(=O)c2ccccc2)C(=O)NCc2ccco2)c2ccccc21`, the normalized absorbance is 80.2% (inactive). As to `Cc1scc(-c2ccccc2)[n+]1C`, the normalized absorbance is 97% (inactive). Take `COC(=O)c1coc(-c2ccccc2)n1`: the normalized absorbance is 102% (inactive). As to `CC(C)=CCC(O)C1=CC(=O)c2c(O)ccc(O)c2C1=O` (configuration not stated), the normalized absorbance is 81.9% (active).

In the case of `Cn1c(NCc2ccccc2)nc2ccccc21`, the normalized absorbance was 101% (inactive). In the case of `COC(=O)CN1C(=O)c2cccnc2Oc2ccc(C)cc21` it was 92% (inactive); in that of `Cc1nc(C)nc(N(Cc2ccccc2)Cc2ccccc2)n1`, 94.7% (inactive); in that of `O=c1[nH]c(-c2ccc(F)cc2)nc2ccccc12`, 102% (inactive). In the case of `CNC(=O)CSc1nc2ccccc2[nH]1`, the normalized absorbance was 99.5% (inactive). In the case of `CCc1ccc(/C=C2\SC(=S)N(CCCC(=O)Nc3cccnc3)C2=O)cc1` it was 99.7% (inactive). In the case of `O=C(Nc1nccs1)c1cc(=O)c2ccccc2o1` it was 101% (inactive); in that of `COC(CN(C)C(=O)c1cc2c(Cl)nc3ccc(C)cc3c2s1)OC`, 80.2% (inactive). For `Cc1ccc(-c2cn3nc(N4CCC(C(=O)NCCCN5CCCCC5)CC4)sc3n2)cc1`, the normalized absorbance is 104% (inactive).

For the compound `O=C1CC(c2ccc(Cl)cc2)Sc2nc3ccccc3n21` (configuration not stated), the normalized absorbance is 100% (inactive). For the compound `Fc1ccc(CNCc2ccccn2)cc1`, the normalized absorbance was 105% (inactive). Turning to `COc1cc2c3c(c1OC)C1(C=CC(=O)C=C1)CC3[N+](C)(C)CC2` (configuration not stated), the normalized absorbance was 75.6% (inactive). Take `COc1ccc(C2CC(=O)n3nc(-c4ccccc4)nc3S2)cc1OC` (configuration not stated): the normalized absorbance was 100% (inactive). Regarding `CC(=O)Nc1ccc(C2N3CCCN23)cc1` (configuration not stated), the normalized absorbance was 100% (inactive). Regarding `Cc1ccc2c(Cl)c(C(=O)N(Cc3cccs3)C3CCS(=O)(=O)C3)sc2c1` (configuration not stated), the normalized absorbance was 100% (inactive). In the case of `CSC1=NCCN1S(=O)(=O)c1ccc(Br)cc1` it was 110% (inactive); in that of `OC1CCN(c2ncc(C(F)(F)F)cc2Cl)CC1`, 105% (inactive); in that of `Cc1cc(C(=O)OCC(=O)N2C(C)CCCC2C)c2ccccc2n1` (configuration not stated), 106% (inactive).

For the compound `COc1ccc(C(=O)CSC2=C(C#N)C(c3cccs3)CC(=O)N2)cc1` (configuration not stated), the normalized absorbance was 101% (inactive).
